The first assay concerns the target T1, ELK1 (Homo sapiens, UniProt P19419 1-428).
T1 sequence: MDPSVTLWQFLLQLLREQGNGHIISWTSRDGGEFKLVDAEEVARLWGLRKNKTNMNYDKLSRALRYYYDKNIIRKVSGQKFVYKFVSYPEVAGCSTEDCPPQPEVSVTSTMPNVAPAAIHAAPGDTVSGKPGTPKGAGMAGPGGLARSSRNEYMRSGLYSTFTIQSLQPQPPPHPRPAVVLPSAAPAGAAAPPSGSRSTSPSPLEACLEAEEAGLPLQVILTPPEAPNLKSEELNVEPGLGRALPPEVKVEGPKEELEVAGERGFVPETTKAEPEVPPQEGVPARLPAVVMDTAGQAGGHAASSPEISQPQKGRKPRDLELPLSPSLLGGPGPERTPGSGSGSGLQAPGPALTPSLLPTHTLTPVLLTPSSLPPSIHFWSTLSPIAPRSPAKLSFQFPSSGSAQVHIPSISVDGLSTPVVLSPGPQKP
The experiment in a line: DAPPL (digital affinity profiling via proximity ligation, sequencing); 10 mM Tris-HCl pH 7.5, 50 mM NaCl, 1 mM DTT, 4% glycerol, room temperature, 30 min; GST-TFs on glutathione beads, 16-mer random dsDNA library, 0.1% formaldehyde crosslink after washing; high values mean tight binding. Particulars: protein: recombinant; tags: N-terminal GST; dsDNA, one strand shown. Summed up:
(§1)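 Yeast served to express human transcription factors as GST fusions, which were then captured on glutathione beads and labelled with DNA barcodes. Pooled with a tag-only sample, they were incubated with 200 nmole of a 16-mer random double-stranded DNA library for 30 min at room temperature in Tris/NaCl/DTT/glycerol buffer, washed, crosslinked with 0.1% formaldehyde, ligated by proximity, amplified by PCR and sequenced. Dividing each hexamer's read frequency for a factor by its frequency for the tag-only sample gives the binding signal.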
Sequence of ELF1 (P32519 whole entry): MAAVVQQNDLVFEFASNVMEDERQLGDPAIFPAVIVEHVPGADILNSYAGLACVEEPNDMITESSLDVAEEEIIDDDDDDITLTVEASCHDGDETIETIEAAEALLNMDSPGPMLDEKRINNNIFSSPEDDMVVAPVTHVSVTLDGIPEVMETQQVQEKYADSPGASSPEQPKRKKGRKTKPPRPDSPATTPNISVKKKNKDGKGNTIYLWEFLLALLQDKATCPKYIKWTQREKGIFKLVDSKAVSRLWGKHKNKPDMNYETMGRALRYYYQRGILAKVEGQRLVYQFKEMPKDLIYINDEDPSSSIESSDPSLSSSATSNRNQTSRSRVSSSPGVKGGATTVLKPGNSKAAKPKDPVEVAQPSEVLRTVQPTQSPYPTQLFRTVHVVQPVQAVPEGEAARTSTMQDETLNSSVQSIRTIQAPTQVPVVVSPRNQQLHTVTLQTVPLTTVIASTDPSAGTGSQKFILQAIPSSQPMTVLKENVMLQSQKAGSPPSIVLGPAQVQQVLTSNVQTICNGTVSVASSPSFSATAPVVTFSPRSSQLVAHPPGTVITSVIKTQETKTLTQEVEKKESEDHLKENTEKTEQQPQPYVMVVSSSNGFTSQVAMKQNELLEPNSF
Sequence of SPIB (Q01892 whole entry): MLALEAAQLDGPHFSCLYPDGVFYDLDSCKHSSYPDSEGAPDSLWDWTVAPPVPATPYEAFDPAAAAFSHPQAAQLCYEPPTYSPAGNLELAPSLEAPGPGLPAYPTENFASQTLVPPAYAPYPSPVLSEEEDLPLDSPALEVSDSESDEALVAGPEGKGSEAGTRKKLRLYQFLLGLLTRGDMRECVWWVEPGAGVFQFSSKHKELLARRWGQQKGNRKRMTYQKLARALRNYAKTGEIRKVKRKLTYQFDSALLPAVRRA
Consider GATCCG, for which the binding signal is 1.01 fold enrichment (6-mer frequency, TF over GST control).

With GGCAGC, the binding signal was 1.02 fold enrichment (6-mer frequency, TF over GST control).

As for ATAACG, the binding signal is 1.04 fold enrichment (6-mer frequency, TF over GST control).

Consider AGATGT, for which the binding signal was 1 fold enrichment (6-mer frequency, TF over GST control).

As to GATTGA, the binding signal was 1.01 fold enrichment (6-mer frequency, TF over GST control).

For GTTGCC, the binding signal was 1.01 fold enrichment (6-mer frequency, TF over GST control).

As for GACCAA, the binding signal is 1.05 fold enrichment (6-mer frequency, TF over GST control).

For the sequence GCCACA, the binding signal is 1.02 fold enrichment (6-mer frequency, TF over GST control).

On to CCACCA, for which the binding signal was 1.04 fold enrichment (6-mer frequency, TF over GST control).

In the case of AGGTAA, the binding signal was 1.03 fold enrichment (6-mer frequency, TF over GST control).

The target in a further assay is T2, GABPA (Homo sapiens, UniProt Q06546 1-454).
T2 sequence: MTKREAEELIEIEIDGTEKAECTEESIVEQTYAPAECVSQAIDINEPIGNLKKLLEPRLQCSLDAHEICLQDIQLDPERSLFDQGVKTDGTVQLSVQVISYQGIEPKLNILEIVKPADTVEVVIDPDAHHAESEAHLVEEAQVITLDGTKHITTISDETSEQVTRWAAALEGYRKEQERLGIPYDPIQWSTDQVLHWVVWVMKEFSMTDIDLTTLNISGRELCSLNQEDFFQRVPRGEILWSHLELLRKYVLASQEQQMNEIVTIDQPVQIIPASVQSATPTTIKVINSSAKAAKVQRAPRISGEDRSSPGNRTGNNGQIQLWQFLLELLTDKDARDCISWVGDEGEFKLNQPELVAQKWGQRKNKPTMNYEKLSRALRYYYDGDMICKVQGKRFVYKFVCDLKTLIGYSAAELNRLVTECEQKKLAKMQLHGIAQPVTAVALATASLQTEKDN
The description is as above. Particulars: protein: recombinant; tags: N-terminal GST; dsDNA, one strand shown. Summed up:
as §1
As to CAAGCC, the binding signal was 1.03 fold enrichment (6-mer frequency, TF over GST control).

Regarding ATAACG, the binding signal was 1 fold enrichment (6-mer frequency, TF over GST control).

As for GTGCAA, the binding signal is 1.02 fold enrichment (6-mer frequency, TF over GST control).

For the sequence AGATGT, the binding signal was 1.01 fold enrichment (6-mer frequency, TF over GST control).

As for GACCAA, the binding signal was 1.04 fold enrichment (6-mer frequency, TF over GST control).

In the case of AGGTAA, the binding signal was 1.02 fold enrichment (6-mer frequency, TF over GST control).

The target in the next assay is T3, ERG (Homo sapiens, UniProt P11308 1-479).
T3 sequence: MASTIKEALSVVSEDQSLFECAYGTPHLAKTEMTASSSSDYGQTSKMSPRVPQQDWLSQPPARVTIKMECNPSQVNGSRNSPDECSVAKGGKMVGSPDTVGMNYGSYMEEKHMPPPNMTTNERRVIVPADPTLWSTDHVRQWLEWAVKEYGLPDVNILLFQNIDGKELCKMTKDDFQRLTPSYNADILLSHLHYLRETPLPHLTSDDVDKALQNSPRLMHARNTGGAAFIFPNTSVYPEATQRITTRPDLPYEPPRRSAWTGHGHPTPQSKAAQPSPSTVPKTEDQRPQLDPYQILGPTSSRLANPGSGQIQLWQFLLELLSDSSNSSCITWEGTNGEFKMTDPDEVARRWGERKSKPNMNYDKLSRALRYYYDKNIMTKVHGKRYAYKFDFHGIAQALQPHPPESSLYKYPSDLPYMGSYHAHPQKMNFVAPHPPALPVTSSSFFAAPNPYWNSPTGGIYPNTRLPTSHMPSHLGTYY
The assay is described as above. The note with it: protein: recombinant; tags: N-terminal GST; dsDNA, one strand shown. Summed up: as §1
As for GATCCG, the binding signal was 1.04 fold enrichment (6-mer frequency, TF over GST control).

With ACGCGT, the binding signal was 1 fold enrichment (6-mer frequency, TF over GST control).

With GTCATT, the binding signal is 1.03 fold enrichment (6-mer frequency, TF over GST control).

Another assay has as its target ELF1 (Homo sapiens, UniProt P32519 1-619). Described as above. Particulars: protein: recombinant; tags: N-terminal GST; dsDNA, one strand shown. Summed up: as §1
Turning to ACACAG, the binding signal is 1.05 fold enrichment (6-mer frequency, TF over GST control).

Regarding TCAGTA, the binding signal is 1.01 fold enrichment (6-mer frequency, TF over GST control).

With TCTGAG, the binding signal is 1.01 fold enrichment (6-mer frequency, TF over GST control).

For GACCAA, the binding signal was 1.02 fold enrichment (6-mer frequency, TF over GST control).

As for GCCACA, the binding signal was 1.01 fold enrichment (6-mer frequency, TF over GST control).

For the sequence CCACCA, the binding signal was 1.12 fold enrichment (6-mer frequency, TF over GST control).

With TGAACG, the binding signal was 1.01 fold enrichment (6-mer frequency, TF over GST control).

GATACC: the binding signal was 1.04 fold enrichment (6-mer frequency, TF over GST control).

The target in a further assay is T4, EHF (Homo sapiens, UniProt Q9NZC4 1-300).
T4 sequence: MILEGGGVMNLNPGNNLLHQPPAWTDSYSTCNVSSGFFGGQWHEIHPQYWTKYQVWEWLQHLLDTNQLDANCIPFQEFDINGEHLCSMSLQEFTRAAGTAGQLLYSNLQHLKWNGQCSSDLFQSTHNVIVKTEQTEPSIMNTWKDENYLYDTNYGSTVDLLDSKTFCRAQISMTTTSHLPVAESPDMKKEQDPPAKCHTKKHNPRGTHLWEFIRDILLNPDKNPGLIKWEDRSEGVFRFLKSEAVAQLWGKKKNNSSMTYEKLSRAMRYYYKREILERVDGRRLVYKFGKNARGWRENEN
The assay is described as above. The note with it: protein: recombinant; tags: N-terminal GST; dsDNA, one strand shown. Summed up: as §1
As to GGCTGC, the binding signal is 1.02 fold enrichment (6-mer frequency, TF over GST control).

As to TCTGAG, the binding signal was 1.01 fold enrichment (6-mer frequency, TF over GST control).

For GTGCAA, the binding signal is 1 fold enrichment (6-mer frequency, TF over GST control).

As to CCACCA, the binding signal is 1.04 fold enrichment (6-mer frequency, TF over GST control).

Take GATACC: the binding signal was 1 fold enrichment (6-mer frequency, TF over GST control).

In another assay the target is SPI1 (Homo sapiens, UniProt P17947 1-270). The description is as above. Particulars: protein: recombinant; tags: N-terminal GST; dsDNA, one strand shown. Summed up:
as §1
Turning to GGCTGC, the binding signal is 1.01 fold enrichment (6-mer frequency, TF over GST control).

As for ATAACG, the binding signal was 1.01 fold enrichment (6-mer frequency, TF over GST control).

Take GTGCAA: the binding signal is 1.06 fold enrichment (6-mer frequency, TF over GST control).

GTGGTA: the binding signal was 1.02 fold enrichment (6-mer frequency, TF over GST control).

The next assay concerns the target SPIB (Homo sapiens, UniProt Q01892 1-262). The description is as above. Particulars: protein: recombinant; tags: N-terminal GST; dsDNA, one strand shown. Summed up:
as §1
As for GATCCG, the binding signal was 1.05 fold enrichment (6-mer frequency, TF over GST control).

ACGCGT: the binding signal was 1.04 fold enrichment (6-mer frequency, TF over GST control).

Consider ATAACG, for which the binding signal was 1.01 fold enrichment (6-mer frequency, TF over GST control).

Regarding CCACCA, the binding signal was 1.08 fold enrichment (6-mer frequency, TF over GST control).

With GTGGTA, the binding signal was 1 fold enrichment (6-mer frequency, TF over GST control).

A further assay addresses T5, ELK3 (Homo sapiens, UniProt P41970 1-407).
T5 sequence: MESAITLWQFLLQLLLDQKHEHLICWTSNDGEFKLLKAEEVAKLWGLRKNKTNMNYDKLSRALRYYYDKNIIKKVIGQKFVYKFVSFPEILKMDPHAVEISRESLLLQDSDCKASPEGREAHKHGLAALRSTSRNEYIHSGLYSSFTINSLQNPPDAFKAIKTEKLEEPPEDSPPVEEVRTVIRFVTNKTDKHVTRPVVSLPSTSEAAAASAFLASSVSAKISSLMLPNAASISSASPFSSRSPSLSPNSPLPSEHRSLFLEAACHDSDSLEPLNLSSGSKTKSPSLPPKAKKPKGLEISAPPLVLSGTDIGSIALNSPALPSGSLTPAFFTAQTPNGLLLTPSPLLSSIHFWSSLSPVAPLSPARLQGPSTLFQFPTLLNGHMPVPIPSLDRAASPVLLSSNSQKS
The assay is described as above. The note with it: protein: recombinant; tags: N-terminal GST; dsDNA, one strand shown. Summed up:
as §1
On to CGGTCC, for which the binding signal is 1.03 fold enrichment (6-mer frequency, TF over GST control).

CAAGCC: the binding signal was 1.06 fold enrichment (6-mer frequency, TF over GST control).

These data come from paper PMC7862700, “An all-to-all approach to the identification of sequence-specific readers for epigenetic DNA modifications on cytosine”.
